The list is not random: actives were taken first. Their share in the collection is about 3.5%.
Pf apPOL inh – Pf-apPOL DNA polymerase inhibition. Recombinant Pf-apPOL, molecular beacon fluorescence, 1.5 h. inhibition, % at 10 µM. hit rate 0.25% among 210,000. AID 1794808
mHTT CaM bind – mHTT-calmodulin interaction abrogation | P42858 | AlphaScreen His-mHTT/GST-CaM binding, luminescence | inhibition, % at 15 µM | hit rate 3.6% among 190,000 | AID 1671202;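 further: 0% = both proteins with DMSO and 100% = one protein alone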
* marks the source's active call; other numbers are inactive results; x = no result given; ! = repeats disagree. No stated cut-off is given here; in the data, active means inhibition above about 50%; inactive means the rest.

SMILES	Pf apPOL inh	mHTT CaM bind
Cn1nc(CC#N)c(C#N)c1N	10.9	x
O=C1c2cccnc2C(=O)N1c1cccc(C(F)(F)F)c1	-4.7	13.0
O=C(c1ccccn1)N1CCC(CCOc2cccc(F)c2)CC1	-0.7	2.4
Cc1ccc(CNC(=O)c2cnn3c(C)c(Cc4cccc(Cl)c4)c(C)nc23)cc1	-5.4	4.0
Cc1[nH]c2ccccc2c1-c1csc(-c2ccncc2)n1	0.2	70.0*!
COc1ccc(OC)c(CCC(=O)O)c1	-9.0	-7.4
O=C(Nc1nc2c(s1)CN(C(=O)c1cc(C3CC3)on1)CC2)c1ccco1	-2.3	-9.8
CC(CCC(=O)N=Nc1c(O)[nH]c2ccc(Cl)cc12)C1CCC2C3C(O)CC4CC(O)CCC4(C)C3CCC12C (stereo unspecified)	0.9	43.2
COc1cc(/C=C2/C(=O)N(c3ccc(Cl)c(Cl)c3)N=C2C)cc(OC)c1O	1.9	67.0*
N#Cc1c(-c2ccc([N+](=O)[O-])cc2)cc(-c2ccccc2)nc1N	-7.4	8.9
O=C(NCc1ccccc1)c1ccc2c(c1)Sc1ncccc1C(=O)N2C1CC1	-20.6	-0.3
COc1cccc(-c2csc(Nc3cc(C)ccn3)n2)c1	-4.1	32.0
CCc1ccc(C2C(C#N)=C(N)N(c3ccc(F)cc3)C3=C2C(=O)CCC3)s1 (stereo unspecified)	-1.1	27.0
COc1cc(/C=c2\sc3nc4ccccc4n3c2=O)cc([N+](=O)[O-])c1O	1.2	57.0*
O=C(c1ccccc1F)N1CCC2(CC1)NC(=O)N(Cc1cccc(Cl)c1)C2=O	1.0	20.1
COc1ccc(C(O)(C(=O)O)C(F)(F)F)cc1OC (stereo unspecified)	-2.0	1.0
COc1cc(C2C(C#N)=C(N)Oc3c2c(C)nn3-c2cccc(Cl)c2)cc(OC)c1O (stereo unspecified)	-2.3	64.0*
COc1ccc(NC(=O)c2cc(C(C)C)n3nccc3n2)cc1Cl	0.7	-11.6
COCCn1cc2c3c(cccc31)CN(C(=O)c1ccc3c(c1)OCO3)CC2	-4.8	33.5
COC(=O)c1ccc(NC(=O)C(=O)NCC(C)(O)Cc2ccc(OC)cc2)cc1 (stereo unspecified)	1.1	0.2
CC(=O)Nc1nc(C)c(-c2csc(Nc3cc(C)ccn3)n2)s1	-1.6	34.0
CC(C)CC(=O)Nc1nnc2ccccn12	-5.9	10.2
O=C1[C@H](Cc2ccccc2)NC/C=C\C[C@@H](c2ccc(Cl)cc2)N1Cc1ccc(Cl)cc1	0.7	99.0*
CN(C)c1ccc(C(O)(c2ccc(N(C)C)cc2)c2ccc(N(C)C)cc2)cc1	-7.2	100.3*
O=C(CN(Cc1ccccc1)S(=O)(=O)c1cc(Cl)ccc1Cl)N1CCCCCC1	-2.7	-7.0
SMILES	Pf apPOL inh	mHTT CaM bind
CCn1cc(NC(=O)NCCc2c[nH]c3ccccc23)c2ccccc21	-0.5	72.2*
Cc1ccc(C(=O)N2CCC(CCOCc3ccc(F)cc3)CC2)cc1	-5.4	-8.2
OCCNCC(O)Cn1c2ccccc2c2ccccc21 (stereo unspecified)	-4.5	1.9
CC(C)Cc1ccc(S(=O)(=O)n2cc([N+](=O)[O-])cn2)cc1	-3.3	100.0*
CCCNC(=O)N1CCc2cn(CCOC)c3cccc(c23)C1	-1.6	-5.8
COc1cc(-c2c(CCO)sc3ccccc23)cc(OC)c1OC	-13.4	97.0*
COc1ccccc1C(=O)Nc1c2c(nn1-c1ccc(F)cc1)CSC2	-3.7	6.0
Cc1cc2nc(Cc3ccccc3)n(CC(=O)N3CCOCC3)c2cc1C	0.1	7.6
CC(C)Oc1ccc(Br)cc1/C=C(\C#N)c1nn(CCO)c(N)c1C#N	-3.8	53.6*
CC(CCC(=O)O)C1CCC2C3CC(O)C4CC(O)CCC4(C)C3CCC12C (stereo unspecified)	-8.9	19.0
COc1ccc(-c2cc(O)cc3sc(=O)oc23)cc1	1.8	74.0*
O=C(Nc1nnc2ccccn12)c1cc(F)cc(F)c1	-10.6	81.6*
O=[N+]([O-])c1cc(C(F)(F)F)cc([N+](=O)[O-])c1N1CCCCC1	-2.0	24.0
CC1(C)N=c2ccc([N+](=O)[O-])cc2=N1	63.6*	x
Cc1ccc(C)c(N2CCN(C(=O)c3ccc(SCc4cccnc4)c([N+](=O)[O-])c3)CC2)c1	-1.3	65.0*
Cc1ccc(C(=O)N=c2sc(C)c(C)n2Cc2ccc(C(=O)N(C)C)cc2)cc1	-5.6	3.5
CCN1CCN(c2ncc3c(n2)CCN(Cc2cccc(Cl)c2)C3)CC1	1.2	78.3*
CCOC(=O)C1=C(C)c2ccccc2OC1(CC)C(=O)OCC (stereo unspecified)	-3.6	-50.0
CCN(CC)c1ccc(NC(=O)CCS(=O)(=O)c2cccc3nsnc23)c(C)c1	-2.2	17.0
CCOc1ccccc1C(=O)N1CCN(c2ccc(Cl)cc2)CC1	0.8	17.4
COc1ccc(C2(CNC(=O)c3ccccc3[N+](=O)[O-])CCCCC2)cc1OC	-4.3	7.0
COc1ccccc1-c1nc(-c2ccc(Br)cc2)c(CC(=O)O)s1	-8.3	3.0
O=C(NCCc1ccncc1)C1CCCN(c2nnc3ccccn23)C1 (stereo unspecified)	-9.8	1.9
CCN(CCCNC(=O)C1CCCN(S(=O)(=O)N2CCCC2)C1)c1cccc(C)c1 (stereo unspecified)	-27.0	36.0
COc1ccccc1NC(=O)c1c(NCc2cccnc2)sc2c1CCC2	-17.4	74.0*
SMILES	Pf apPOL inh	mHTT CaM bind
COc1cccc(-n2nc(C(=O)N3CCOCC3)c3ccccc3c2=O)c1	-1.5	0.0
O=c1c2cn[nH]c2nc(SCc2ccc(C(F)(F)F)cc2)n1-c1ccccc1	-16.2	63.0*
CCN(CC)c1ccc(NS(=O)(=O)c2cccc3nsnc23)c(C)c1	-3.9	54.0*
COc1cc(/C=c2\sc3nc4ccccc4n3c2=O)cc(Br)c1OC	5.1	15.0
O=C(Nc1ccccc1F)c1ccc(F)cc1	3.7	0.2
O=C(O)CN1C(=O)/C(=C\c2ccco2)SC1=S	x	3.4
Cc1onc(-c2c(Cl)cccc2Cl)c1C(=O)Nc1nc2ccc([N+](=O)[O-])cc2s1	-22.4	84.9*
CCC(C(=O)N1CC(=O)Nc2ccc(F)cc2C1c1ccc(F)cc1)c1ccccc1 (stereo unspecified)	-2.6	10.0
Cc1cc(C)cc(NC(=O)C2CCCN(C(=O)c3ccccc3F)C2)c1 (stereo unspecified)	-23.3	97.3*
CCN(CC)S(=O)(=O)c1ccc(C(=O)N=c2sc3cc([N+](=O)[O-])ccc3n2C)cc1	2.0	-4.0
CCCCCCN1C[C@H](n2cc(C3CC3)nn2)[C@@H](O)C[C@@H]1c1ccc(Cl)cc1	-1.4	100.0*
CCc1nccn1Cc1nc(-c2cccc(C(F)(F)F)c2)no1	-5.7	2.4
O=C(Nc1ccc(-c2nc3ncccc3o2)cc1)c1ccc(F)cc1	-2.8	1.0
COc1cc(/C=C2\C(=O)N(c3ccc(C(=O)O)cc3)N=C2C(F)(F)F)ccc1OCC(C)C	0.1	74.0*
Cc1ccc(NC2=CC(=NS(=O)(=O)c3ccc(F)cc3)c3ccccc3C2=O)cc1	-3.7	88.0*
COc1cccc(C2C3=C(Nc4ncnn42)c2ccccc2OC3c2ccc(OC)c(OC)c2)c1 (stereo unspecified)	-5.2	32.0
O=C(NCc1ccc(F)cc1)N1CCn2cccc2C1Cc1ccccc1 (stereo unspecified)	-5.0	21.6
O=C(/C=C/c1ccco1)c1cccs1	11.2	79.2*
O=C(NCCCN1CCCC1=O)C1CCN(c2cnn(Cc3ccccc3)c(=O)c2)CC1	-7.4	0.5
Cc1ccc(C)c(N2CCN(C(=O)C3c4ccccc4CCN3C(=O)C3CC3)CC2)c1 (stereo unspecified)	-1.5	56.9*
O=C(c1cccc(Cl)c1)N1CCC(N2CCCCCC2)CC1	-2.6	3.1
COc1ccc(C=C2Oc3c(ccc(O)c3CN3CCCC(C)C3)C2=O)c(OC)c1OC (stereo unspecified)	-7.9	26.8
COc1ccc(C2SC(C)C(=O)N2c2ccc(Cl)cc2)cc1 (stereo unspecified)	-3.1	-17.0

Compound activity from PubChem BioAssay.
